# ALOX12 inh: Primary qHTS assay for inhibitors of human arachidonate 12S-lipoxygenase (ALOX12): Round 2; Polyunsaturated fatty acid lipoxygenase ALOX12 (Homo sapiens), P18054; purified 12hLO, xylenol orange hydroperoxide absorbance; Potency, µM (series often up to 108 µM), for inactives: at the top dose activity change, negative = inhibition, most hits filed as inhibitors; 1.1% of 580,000 active; also: potency is read from the fitted curve at half-maximal effect; % is scaled to controls: 0 for no effect and ±100 for the full control effect
# Target sequence (P18054 whole entry, looked up): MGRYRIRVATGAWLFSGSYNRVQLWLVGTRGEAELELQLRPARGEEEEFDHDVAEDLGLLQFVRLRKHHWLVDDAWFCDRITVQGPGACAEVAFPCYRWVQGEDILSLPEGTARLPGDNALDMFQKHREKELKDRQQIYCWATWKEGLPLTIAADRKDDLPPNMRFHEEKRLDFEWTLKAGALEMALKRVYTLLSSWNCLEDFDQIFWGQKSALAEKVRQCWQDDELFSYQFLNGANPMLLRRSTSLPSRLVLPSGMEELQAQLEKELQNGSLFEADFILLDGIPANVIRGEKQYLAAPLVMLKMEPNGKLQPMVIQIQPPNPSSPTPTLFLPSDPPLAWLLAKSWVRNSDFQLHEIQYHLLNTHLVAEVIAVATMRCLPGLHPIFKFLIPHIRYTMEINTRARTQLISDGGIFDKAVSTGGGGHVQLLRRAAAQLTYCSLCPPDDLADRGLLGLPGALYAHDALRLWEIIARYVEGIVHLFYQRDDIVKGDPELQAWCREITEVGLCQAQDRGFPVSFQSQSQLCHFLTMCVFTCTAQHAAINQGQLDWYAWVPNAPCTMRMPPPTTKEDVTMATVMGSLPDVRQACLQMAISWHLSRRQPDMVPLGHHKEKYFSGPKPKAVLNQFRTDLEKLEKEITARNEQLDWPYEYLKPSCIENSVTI
#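 Hydroperoxide product was detected by ferrous iron/xylenol orange as the 573 to 405 nm absorbance ratio. Arachidonic acid at 40 uM (final) was turned over for 30 min at room temperature by 150 nM human 12hLO, pH 7.0 Hepes buffer, after 15 min compound preincubation.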
# Nrf2 activator: qHTS of Nrf2 Activators. AREc32 ARE-luciferase reporter (MCF7-derived line), luminescence, 24 h. Potency, µM (highest dose often 46.1 µM), for inactives: at the highest dose activation, most hits filed as activators. 0.31% of 410,000 active. AID 624171, 2012; also: potency is read from the fitted curve at half-maximal effect; % of control where 0% means no effect; nearly all actives have a fitted effect of over 65% in size
#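 AREc32 cells carrying an ARE-driven firefly luciferase reporter were seeded at 1000 cells/well in OPTI-MEM with 5% FBS, then exposed to compound for 24 hr at 37 deg C. Luminescence was read with Steady-Glo after 30 min at RT.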
# Nrf2 block: Nrf2 qHTS screen for inhibitors; A549 ARE-Fluc reporter, luciferase luminescence, 18-24 h; Potency, µM (doses to about 46 µM), for the others: top-dose activity change, negative = inhibition, actives largely listed as inhibitors; 2.1% of 360,000 active; also: potency is read from the fitted curve at half-maximal effect; % is scaled to controls: 0 for no effect and ±100 for the full control effect; nearly all actives have a fitted effect of over 60% in size
#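 A549 ARE_Fluc cells, 5000/well, 5% FBS OPTI-MEM; compounds in dose-response, 18-24 h at 37 °C/5% CO2; CellTiter-Fluor viability read (Ex 405/Em 525), then BugLite luciferase luminescence = Nrf2 activity.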
# ERG-DNA inh: qHTS for Small Molecule Inhibitors of the ERG Ets/DNA interaction | 0.028% of 370,000 active | Transcriptional regulator ERG (Homo sapiens), P11308 | fluorescence polarization, His-ERG Ets domain / labelled DNA | Potency, µM (doses to about 76.9 µM), for inactives: top-dose FP activity, negative = inhibition, hits mostly inhibitors; active = well fitted inhibition curve with a large enough effect in the polarisation, with a control signal flat; inconclusive = small, poorly fitted or top-dose-only effect, or effect the other way, or a change in a side signal; inactive = no such curve, though single readings can be large or run the other way; the % refers to the polarisation;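 also: polarization taken with two DNA probes labelled with fluorescein and Texas red; potency is read from the fitted curve at half-maximal effect; % of control where 0% means no effect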
#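 His-tagged ERG Ets domain (1 uM in the protein solution; 300mM KCl, 50mM Tris-HCl, 1mM EDTA, 1mM DTT, pH 7.5) received compound, then a probe mix of 5 nM fluorescein-DNA and 100nM Texas-615-DNA. Fluorescence polarization was read for both dyes.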
# LDHA block: qHTS assay for inhibitors of human lactate dehydrogenase; L-lactate dehydrogenase A chain (Homo sapiens), P00338; purified LDHA, NADH/diaphorase-resazurin fluorescence; active compounds read low; 0.15% of 480,000 active; activity change, % (values are at about 110 or 230 µM); in the data active = activity change below about -30%; inconclusive = mostly about -25% to -30%;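 also: plate controls were DMSO wells for no effect and wells without enzyme for full effect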
#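 Resorufin fluorescence (ex540/em590), read at 0 and 20 min after diaphorase/resazurin addition, reports the NADH left after a 5 min room-temperature reaction of 2 nM human LDH5 with 0.06 mM NADH and 0.2 mM pyruvate.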
# A549 tox: Nrf2 qHTS screen for inhibitors: counterscreen for cytotoxicity; Potency, µM (highest dose often 46 µM), without a hit: at the top dose activity change, negative = cytotoxicity, hits mostly inhibitors; AID 504648, 2011; 0.16% of 390,000 active; A549 ARE-Fluc cells, CellTiter-Fluor viability, 18-24 h; also: potency is read from the fitted curve at half-maximal effect; % is scaled to controls: 0 for no effect and ±100 for the full control effect
#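 A549 ARE_Fluc cells in 5% FBS OPTI-MEM were exposed to compounds in concentration-response for 18-24 h at 37 deg C. Viability was read by CellTiter-Fluor fluorescence (Ex 405/Em 525) after 30 min, before the luciferase read.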
# * hit, by the source's call; ? = inconclusive; · = not tested or not shown; [ ] = another dose, or the depositor's remark. In the library only some 2.7% were active in any assay of this set; here they are far more common. Unless noted, calls follow the shape of the dose curve; as a rule, active = well fitted curve in the direction sought with a large enough effect; inconclusive = small, poorly fitted or top-dose-only effect, or another doubt; inactive = no such curve, though single readings can be large; an effect the other way counts as inactive or inconclusive.
SMILES,ALOX12 inh,Nrf2 activator,Nrf2 block,ERG-DNA inh,LDHA block,A549 tox
S=C1NC(C23CC4CC(CC(C4)C2)C3)=CC(c2ccc3c(c2)OCO3)N1 (stereo not given),?,0%,11%,2%,-6,4%
Cc1nn(C)c(C)c1CN(C)C(=O)Cn1nc(C(F)(F)F)c(Cl)c1C,15%,·,·,·,-2,·
CSc1ccc(NC(=O)N2CCC(C(=O)c3ccc(F)cc3)CC2)cc1,-7%,2%,16µM*,-2%,0,-8%
Clc1ccc(SCCOCCN2CCCCCC2)cc1,0.56µM*,-2%,2%,-5%,-13,1%
CN(C)CCCN(Cc1cccc2ccccc12)Cc1cccc2ccccc12,5µM*,·,·,·,4,·
CC/C(C)=N/NC(=O)C(c1ccccc1)c1ccccc1,38%,·,·,·,-5,·
Cc1ccc(SC(C)C(=O)Nc2ccncc2)cc1 (stereo not given),12%,-1%,13µM*,0%,7,-1%
Cc1cccc(Oc2ccc3c(c2)cc(C(=O)NCc2ccco2)n3C)c1,?,·,·,·,0,·
O=C(NCc1ccc2c(c1)OCO2)c1cccc(S(=O)(=O)N2CCCC2)c1,0%,0%,-2%,-2%,-2,1%
O=C(c1ccc2c(=O)n(-c3ccccc3)c(=S)[nH]c2c1)N1CCCCC1,4%,0%,7.3µM*,4%,-3,-3%
CC(C)(C)c1ccc(C2CC2C(=O)N/N=C\c2ccc[nH]2)cc1 (stereo not given),-11%,0%[9.22 µM],1.6µM*,2%,-5,5.8µM*
COc1ccc2cc(C(=O)NC3CCN(C4CC4)C3)c(C)nc2c1 (stereo not given),-6%,·,·,·,1,·
CCc1ccc2nc(N(CCCN(C)C)C(=O)c3ccc(C(=O)c4ccccc4)cc3)sc2c1,?,-3%,13µM*,11%,2,?
COC(=O)C1=C(C)NC2=C(C(=O)CCC2)C1c1cn(Cc2ccc(Cl)cc2Cl)nc1-c1ccccc1 (stereo not given),?,-1%,26µM*,-11%,-1,?
COc1ccc(NC(=O)Cn2c(=O)cnc3ccccc32)cc1S(=O)(=O)N1CCCCC1,-9%,5%,-20%,9%,-1,0%
CCOC(=O)N1CCC(NC(=O)c2ccc3c(c2)N(Cc2ccc(C)cc2)CCS3)CC1,6%,3%,-26%,1%,-5,-1%
COc1ccc(OCc2nnc(SCC(=O)N3CCCc4ccccc43)n2-c2ccc(C)cc2)cc1,-24%,2%,23µM*,-2%,0,?
CC1(C)CC2CC(C)(CN2S(=O)(=O)c2ccc(C(=O)Nc3cc(S(=O)(=O)N4CCOCC4)ccc3Cl)cc2)C1 (stereo not given),11%,-1%,?,-3%,-3,-4%
CCOC(=O)c1c(-c2ccc(F)cc2)csc1/N=C/N(C)C,-3%,3%,16µM*,8%,2,?
Cc1ccc(S(=O)(=O)N2CCN(c3ccnc(-c4cccs4)n3)CC2)cc1,·,·,15µM*,·,-1,-5%
CCOc1ccc(OCC)c(S(=O)(=O)n2cc(C)nc2CC)c1,-12%,0%,22%,3%,-3,9%
N#Cc1cnn2c(C(F)(F)F)cc(-c3ccco3)nc12,?,·,·,·,-2,·
O=C(CCc1ccsc1)NC1CCCC1,1%,·,·,·,-1,·
CCC(C)(C)C1CCC(NC(=O)c2cccnc2Cl)CC1 (stereo not given),7%,·,·,·,5,·
COC(=O)c1c(NC(=O)C2COc3ccccc3O2)sc2c1CCN(C(C)=O)C2 (stereo not given),-19%,3%[9.22 µM],21µM*,8%,3,?
CCOc1cc(C2CC(=O)N3CN(c4ccccc4)CSC3=C2C#N)cc(Br)c1O (stereo not given),1.8µM*,·,·,·,16,·
COc1ccc(OC)c(Nc2ncnc3sccc23)c1,9%,4%,0%,1%,-11,0%

# Compound activity from PubChem BioAssay.
